# Only some compounds are listed: those with a hit (about 27% of all), similar ones and a draw of the others.
# sEH activator = activators of human soluble epoxide hydrolase | purified human sEH enzymatic activity, activator screen | activation, % at 2 µM | hit rate 0.04% among 91,000; in the data active = activation above about 37%
# CYP2C9 activ = increases human cytochrome P450 2C9 activity; P11712; recombinant CYP2C9, luciferin-H conversion, luminescence; stronger effect = higher value; factor 1 = untreated enzyme, 0 = blocked; activation factor at 5 µM; hit rate 1.4% among 96,000;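 active = activation factor of 2 or more for CYP2C9 at a 5 µM dose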;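 note: 0 = sulfaphenazole-blocked wells and 1 = vehicle-only wells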
# sEH inhibitor = soluble epoxide hydrolase (human) inhibition; recombinant human sEH enzymatic activity assay; hit rate 0.34% among 91,000; P34913; inhibition, % at 2 µM; in the data active = inhibition above about 80%
# CYP2C9 inh = human CYP2C9 inhibition. P11712. CYP2C9 Supersomes, luciferin-H conversion, luminescence. inhibition, % at 5 µM. hit rate 20% among 96,000. AID 777;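 active = blocking of liver enzyme CYP2C9 beyond about 50% at 5 µM, limit read from the data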
# CYP2C19 inh = human CYP2C19 inhibition. P33261. inhibition, % at 5 µM. CYP2C19 Supersomes, luciferin-H EGE luminescence, 30 min. hit rate 21% among 96,000. AID 778;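 active = CYP2C19 inhibition above a set limit at 5 µM in the primary screen, cut at about 50% in these data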;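 note: plate controls were negative control wells for no effect and 2.5 mM tranylcypromine positive control for full effect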
# Target sequence (P33261 whole entry, looked up): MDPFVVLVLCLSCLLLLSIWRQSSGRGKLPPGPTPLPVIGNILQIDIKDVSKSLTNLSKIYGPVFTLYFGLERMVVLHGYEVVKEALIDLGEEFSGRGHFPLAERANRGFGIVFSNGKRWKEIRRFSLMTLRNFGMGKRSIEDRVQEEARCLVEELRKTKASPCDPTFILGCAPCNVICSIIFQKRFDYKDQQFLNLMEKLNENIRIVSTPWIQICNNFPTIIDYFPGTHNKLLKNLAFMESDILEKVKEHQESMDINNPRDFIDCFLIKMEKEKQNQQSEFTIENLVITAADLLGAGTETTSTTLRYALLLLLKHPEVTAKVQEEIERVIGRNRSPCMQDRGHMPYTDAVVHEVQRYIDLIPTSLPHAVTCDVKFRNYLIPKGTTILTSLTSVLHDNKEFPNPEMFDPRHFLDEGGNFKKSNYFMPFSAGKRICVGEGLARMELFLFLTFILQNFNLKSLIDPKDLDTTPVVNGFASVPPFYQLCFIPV
# CYP2C19 activ = increases human CYP2C19 enzyme activity; 96,000 tested, under 10 active; recombinant CYP2C19, luciferin-H EGE luminescence; stronger effect = higher value; 0 = fully inhibited enzyme, 1 = untreated enzyme; AID 1025; activation factor at 5 µM;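 active = activation factor of at least 2 at 5 µM in the primary screen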;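 note: 0 = wells with 2.5 mM tranylcypromine and 1 = vehicle-only wells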
# The depositor's hits bear a star; . = no result given.
SMILES,sEH activator,CYP2C9 activ,sEH inhibitor,CYP2C9 inh,CYP2C19 inh,CYP2C19 activ
Cc1cccc(-c2cc3nc4c(c(N5CCC6(CC5)OCCO6)n3n2)CCCC4)c1,6.3,.,-8.4,.,.,.
COc1cccc(C2=CC(c3ccc(N(C)C)cc3)n3nnnc3N2)c1 (stereo unspecified),-0.8,1.1,4.0,-9.4,-11.0,1.1
O=C(Cn1nc(C(F)F)cc1C(F)F)NNC(=S)Nc1ccc(Cl)cc1,-2.3,0.3,2.0,71.2*,44.6,0.6
Cc1ccc2nc(-c3sc4nc(C)ccc4c3N)[nH]c2c1,-6.2,.,5.5,.,.,.
Clc1c(-c2nnc3n2CCCCC3)sc2ccccc12,.,1.5,.,-51.6,4.8,1
O=C(Nc1c(F)cc(F)cc1Br)c1cc(-c2ccco2)on1,14.7,2*,-14.7,-97.0,-16.2,1.2
O=C(NCc1ccccc1)c1csc2c1CCCCC2,-22.8,4*,21.8,-304.0,35.2,0.6
Cc1cc(C(=O)CSCc2nnc3n(CCC(C)C)c(=O)c4ccccc4n23)c(C)n1C,6.8,.,-5.1,.,.,.
N#Cc1nc(COc2ccccc2Cl)oc1NCc1cccnc1,-6.4,0.6,6.3,35.5,91.4*,0.1
Cc1onc(-c2c(Cl)cccc2Cl)c1C(=O)NC(C)(C)CO,1.9,0.9,-3.8,7.3,-13.2,1.1
Cc1ccc(C2C(C#N)=C(N)N(c3ncn[nH]3)C3=C2C(=O)CC(C)(C)C3)cc1 (stereo unspecified),11.3,0.4,-13.3,64.9*,28.2,0.7
CCOC(=O)C1=C(C)OC(N)=C(C(=O)OCC)C1c1ccncc1 (stereo unspecified),.,0,.,99.4*,93.4*,0.1
COc1ccc2[nH]c(=O)c(CN(C)C(=O)c3ccncc3)cc2c1,.,0.4,.,59.7*,91.6*,0.1
Cc1nn(C(C)C(=O)NNC(=S)Nc2ccc(F)cc2)c(C)c1[N+](=O)[O-] (stereo unspecified),3.3,0.4,-1.9,55.0*,7.8,0.9
N#CC1=C(N)Oc2c(ccc3ccccc23)C1c1cccs1 (stereo unspecified),-0.1,0.5,1.1,54.1*,46.1,0.5
O=C(CSc1ncc(-c2ccc(F)cc2)[nH]1)N1CCCCC1,-1.5,1.1,-1.0,-11.5,84.5*,0.2
CCOC(=O)c1c(C)n(C)c2ccc(OC(C)=O)cc12,-9.8,.,13.1,.,.,.
COc1cccc(NS(=O)(=O)c2cc(C)ccc2OC)c1,10.2,0.5,-4.6,52.3*,69.2*,0.3
COc1ccc(N(CC(=O)N2c3ccccc3CC2C)S(=O)(=O)c2c(C)nn(C)c2C)cc1 (stereo unspecified),-2.4,0.2,-0.2,77.3*,79.8*,0.2
CC(C)CNC(=O)C1CC(=O)OC12CCCCC2 (stereo unspecified),-10.4,1,9.7,2.7,-2.1,1
Cc1onc(-c2ccccc2)c1C(=O)N1CCN(C(=O)c2ccco2)CC1,15.5,1.1,-12.2,-6.7,-4.3,1
COc1cccc(NC(=O)CN2C(=O)COc3ccc(Cl)cc32)c1,.,0.2,.,78.4*,91.7*,0.1
CCOC(=O)C(=CNc1ncccc1C)C(=O)OCC,12.0,.,-10.7,.,.,.
Cc1oc(-c2ccccc2F)nc1CS(=O)CC(=O)NCc1ccc2c(c1)OCO2 (stereo unspecified),-1.2,0.5,0.2,53.2*,61.7*,0.4
COC(=O)c1[nH]c2c(c1C)C(=O)CC(c1ccccc1)C2 (stereo unspecified),9.0,0.3,-7.6,71.1*,52.7*,0.5
SMILES,sEH activator,CYP2C9 activ,sEH inhibitor,CYP2C9 inh,CYP2C19 inh,CYP2C19 activ
COc1ccc(CNC(=O)C2CC(=O)N(c3ccc(OCC(=O)N4CCCCC4)cc3)C2)cc1 (stereo unspecified),-31.4,0.5,32.8,47.3,32.2,0.7
O=C(Nc1ccc(Cl)cc1F)C1CCN(S(=O)(=O)c2cccnc2)CC1,-7.9,0.8,9.7,16.7,6.4,0.9
Cc1onc(-c2ccccc2Cl)c1C(=O)NCc1ccccc1,3.8,0.4,-5.6,58.1*,88.0*,0.1
COc1cccc(C(=O)Nc2ccc(NC(=O)C3CC3)cn2)c1,8.4,0.9,-8.1,13.0,31.2,0.7
COC(=O)c1[nH]c2ccc(F)cc2c1NC(=O)Nc1ccc(OC)cc1,-4.3,1,7.3,2.6,11.1,0.9
C=CCOc1nc2c(c(=O)n(C)c(=O)n2C)n1Cc1c(Cl)cccc1Cl,16.5,0.6,-14.9,44.3,62.2*,0.4
COc1ccc(CCNc2oc(-c3ccccc3OC)nc2C#N)cc1,-7.1,0.4,5.2,59.8*,92.5*,0.1
O=C(CN1CCOc2ccccc21)NCc1cccs1,2.4,0.9,-3.4,7.0,59.5*,0.4
Cc1cccc(OCC(=O)N2CCN(C(=O)CCC3CCCC3)CC2)c1,1.6,0.5,-0.1,50.7*,61.5*,0.4
N#CC1=C(SCC(=O)Nc2nccs2)NC(=O)CC1c1ccccc1 (stereo unspecified),-7.2,0.1,5.3,86.7*,58.5*,0.4
Cc1ccc2c(c1)NC(=O)C(CC(=O)NCCCN1CCCC1)O2 (stereo unspecified),.,1,.,4.5,-1.6,1
Cc1ccc2nc(Nc3ccc4[nH]c(=O)[nH]c4c3)c(-n3nc(C)cc3C)nc2c1,26.9,1.1,-22.9,-11.5,-16.6,1.2
CSc1nc(-c2ccccc2)nn1S(=O)(=O)c1ccccc1,17.0,.,-13.2,.,.,.
O=C(C1CCN(c2nnnn2-c2ccccc2)CC1)N1CCN(c2ccccc2)CC1,1.2,0.8,-5.6,23.9,17.1,0.8
CC(=O)c1cc(C#N)c(SCc2ccccc2)nc1C,4.3,1,-7.1,-3.4,24.3,0.8
CC(=O)Nc1cc(NC(=O)CCCC(=O)O)ccc1Cl,-4.0,1.2,7.8,-19.0,-18.5,1.2
O=C(NCC1CCCO1)c1cc(-c2ccncc2)nc2ccc(S(=O)(=O)N3CCOCC3)cc12 (stereo unspecified),-1.5,0.3,2.9,69.6*,72.0*,0.3
NC(=O)c1cc2n(n1)C(C(F)(F)F)CC(c1ccco1)N2 (stereo unspecified),1.3,1.2,-5.7,-16.7,-8.5,1.1
Cc1nc2c(n1C1CCCCC1)C(=O)c1ccccc1C2=O,-11.1,0.4,13.5,55.4*,80.9*,0.2
CC(Oc1ccc(Cl)cc1Cl)C(=O)NCc1ccncc1 (stereo unspecified),.,0,.,97.9*,100.4*,0
Cc1ccc(Oc2ccc(OCC(=O)NC(C)C(=O)O)cc2)cc1 (stereo unspecified),-0.1,1.1,0.6,-8.3,-5.2,1.1
COc1ccc(-c2cc(N)n(S(=O)(=O)c3c(F)c(F)c(F)c(F)c3F)n2)cc1OC,-4.0,0.2,1.2,83.0*,58.7*,0.4
Cc1nnc(SCC(=O)Nc2nsc(-c3ccc(Cl)cc3)n2)s1,17.2,1,-13.5,-2.9,7.4,0.9
CCN(CC)c1nc(OCCNC(=O)Nc2ccccc2)nc(N(CC)CC)n1,-8.2,0.1,9.9,88.3*,47.9,0.5
